Test results as given in the supplement of paper PMC6555819.

How the values were obtained:
Experiment in all cases: PBM binding z-score (relative to random genomic background probes); higher = stronger binding; sequences stand for … in GC…GCGATTGACAGCGTAGAATGAAGG
[1] = test system: FXR:RXRa (NR concentration 270 nM, RXRa partner concentration 90 nM)
Method in brief: (§1)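 On custom Agilent 4×180K arrays, double-stranded probes with 34-nt variable regions carried direct-repeat seeds, single-nucleotide variants, half-site ablations or random human genomic background. Ligand-free nuclear receptor dimers were applied for 1 h, and binding was read with antibodies against each partner (one per run). Binding z-scores come from regression-normalized fluorescence, with the random background probes as reference.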

[2] = test system: LXRa:RXRa (NR concentration 270 nM, RXRa partner concentration 90 nM)
Method in brief: as §1

[3] = test system: LXRa homodimer (NR concentration 270 nM)
Method in brief: as §1

[4] = test system: LXRb:RXRa (NR concentration 270 nM, RXRa partner concentration 90 nM)
Method in brief: as §1

[5] = test system: LXRb homodimer (NR concentration 270 nM)
Method in brief: as §1

[6] = test system: PPARa:RXRa (NR concentration 270 nM, RXRa partner concentration 90 nM)
Method in brief: as §1

[7] = test system: PPARg:RXRa (NR concentration 180 nM, RXRa partner concentration 90 nM)
Method in brief: as §1

[8] = test system: PPARg:RXRa 270nM:90nM, anti-RXR (NR concentration 270 nM, RXRa partner concentration 90 nM)
Method in brief: as §1

[9] = test system: PPARg:RXRa 30nM:10nM, anti-RXR (NR concentration 30 nM, RXRa partner concentration 10 nM)
Method in brief: as §1

[10] = test system: PPARg:RXRa 90nM:30nM, anti-RXR (NR concentration 90 nM, RXRa partner concentration 30 nM)
Method in brief: as §1

[11] = test system: PPARg:RXRa DBDmut IVT, anti-RXR (DBD mutation: RXRa K156A/R161A, NR concentration 270 nM, RXRa partner concentration 90 nM)
Method in brief: as §1

[12] = test system: PPARg:RXRa IVT, anti-PPARg (NR concentration 270 nM, RXRa partner concentration 90 nM)
Method in brief: as §1

[13] = test system: PPARg DBDmut:RXRa IVT, anti-PPARg (DBD mutation: PPARg1 K132A/R137A, NR concentration 270 nM, RXRa partner concentration 90 nM)
Method in brief: as §1

[14] = test system: PPARg DBDmut IVT, anti-PPARg (DBD mutation: PPARg1 K132A/R137A, NR concentration 270 nM)
Method in brief: as §1

[15] = test system: PPARg homodimer (NR concentration 180 nM)
Method in brief: as §1

[16] = test system: PXR:RXRa (NR concentration 270 nM, RXRa partner concentration 90 nM)
Method in brief: as §1

[17] = test system: PXR homodimer (NR concentration 270 nM)
Method in brief: as §1

[18] = test system: RARa:RXR (NR concentration 270 nM, RXRa partner concentration 90 nM)
Method in brief: as §1

[19] = test system: RARa homodimer (NR concentration 270 nM)
Method in brief: as §1

[20] = test system: RARb:RXRa (NR concentration 270 nM, RXRa partner concentration 90 nM)
Method in brief: as §1

Row | Sequence | PBM binding z-score [1] | PBM binding z-score [2] | PBM binding z-score [3] | PBM binding z-score [4] | PBM binding z-score [5] | PBM binding z-score [6] | PBM binding z-score [7] | PBM binding z-score [8] | PBM binding z-score [9] | PBM binding z-score [10] | PBM binding z-score [11] | PBM binding z-score [12] | PBM binding z-score [13] | PBM binding z-score [14] | PBM binding z-score [15] | PBM binding z-score [16] | PBM binding z-score [17] | PBM binding z-score [18] | PBM binding z-score [19] | PBM binding z-score [20]
1 | CCTGCTAGGTCATGGTAAGCTAATCTACAGTATG | 3.82 | 2.46 | 0.0967 | 1.86 | -0.0761 | 3.64 | 2.48 | 2.64 | 0.993 | 1.66 | 4.44 | 3.92 | 0.752 | 0.561 | 1.24 | 1.15 | -0.26 | 2.32 | -0.305 | 3.87
2 | ATCGAAAGGTAGAAGGTGAGTATACCCACCCGAA | 0.00191 | 0.0493 | -0.115 | -0.132 | 0.0948 | 1.26 | 1.3 | 1.72 | 0.876 | 1.03 | -0.39 | 0.667 | 1.35 | -0.025 | 0.231 | 0.0568 | 0.241 | 0.388 | 0.608 | 0.615
3 | AGAATGAGGTTATTAAGAACAGGGAATTGCGGTC | 1.53 | 1.45 | 0.11 | 1.22 | 0.0569 | 2.3 | 1.53 | 1.67 | 0.448 | 1.02 | 3.07 | 2.57 | 0.828 | 0.0753 | 0.538 | 1.13 | 0.548 | 1.32 | 0.488 | 1.4
4 | TTACCATGGTGAAGGTCGTTGATCCCTCTGTAGA | 1.59 | 1.54 | -0.212 | 1.35 | -0.704 | 1.64 | 1.06 | 2.74 | 1.09 | 2.44 | -0.0288 | 0.772 | -0.132 | -0.462 | 0.317 | 1.1 | 0.0781 | 0.942 | -0.727 | 0.811
5 | AGGCAAAGTTCACTAGGTAACGTAAGATTCAGCT | 5.31 | 5.15 | 2.57 | 3.12 | 0.881 | 4.61 | 6.33 | 6.04 | 2.78 | 5.21 | 2.96 | 4.77 | 1.25 | 1.49 | 3.61 | 4.02 | 2.73 | 2.94 | 1.73 | 4.61
6 | CCTCGGAGGACAGAAGGTCTGAGCTGTCCGCTTT | -0.434 | -0.47 | -0.775 | -1.15 | -1.31 | -0.68 | -0.853 | -0.655 | -1.15 | -1.14 | 0.154 | -0.94 | -1.16 | -2.11 | -0.0745 | -0.674 | -0.886 | -0.544 | -0.761 | 0.519
7 | CAAACTAGGTCACGAAAGGTCAAAGGCGAATGAC | 7.72 | 8.23 | 7.26 | 7.15 | 2.21 | 6.78 | 10.6 | 8.54 | 7.17 | 8.65 | 8.48 | 9.08 | 4.73 | 2.51 | 5.53 | 7.28 | 2.45 | 8.15 | 3.08 | 5.86
8 | CTCGAAAGGACGGTTGAGGTGAGTATACGGATAA | 0.507 | -0.351 | -0.439 | -0.303 | -0.832 | 0.0414 | 0.232 | -0.0748 | 0.0534 | -0.244 | -0.361 | -0.0316 | 0.142 | 0.0698 | -0.218 | 0.0192 | 0.134 | 0.512 | -0.448 | 0.634
9 | CCAGACAGGTGAAAGGTATCTCAGTCTGGTACGC | -0.129 | 0.0546 | -0.271 | 0.122 | -0.633 | 2.07 | 3.41 | 4.19 | 1.94 | 4.13 | 2.04 | 1.9 | 0.166 | -0.382 | 0.656 | 0.00827 | -0.341 | 0.664 | -0.422 | 0.68
10 | TCTGCTAGGACAACGATGGTCAGCTAATCTGCTA | -0.541 | -0.708 | -0.957 | -0.773 | -0.823 | -0.569 | -0.0545 | 0.0795 | 0.983 | 0.581 | 0.636 | -0.317 | -0.808 | -0.587 | -1.47 | -0.66 | -1.33 | -0.497 | -0.832 | 0.175
11 | CCGACTGGGGCATAAGGTTACTATAAGCCAGCCC | 0.52 | 3.57 | 0.0863 | 1.26 | -1.18 | 1.63 | 2.33 | 2.96 | 0.95 | 2.34 | 2.65 | 3.13 | -0.815 | -1.53 | 0.494 | 0.29 | -0.23 | 0.911 | -0.358 | 1.45
12 | CCTACTGGGCCATCAGGTCAATGATATCAACGTT | 1.53 | 0.905 | 0.486 | 1.15 | -0.402 | 2.54 | 2.79 | 3.37 | 0.642 | 2.76 | 4.61 | 5.43 | 0.416 | 0.266 | 1.14 | 1.16 | 0.0872 | 1.6 | -0.0644 | 2.19
13 | GATACAGGGTCAAGGACAGAGTACGCGTATTGAT | 6.59 | 4.45 | 0.185 | 4 | 0.413 | 5.54 | 5.7 | 5.61 | 2.93 | 4.51 | 3.11 | 3.89 | 1.4 | 0.618 | 2.51 | 3.92 | 0.786 | 4.72 | 1.69 | 4.52
14 | CCTAGTTGGTCAAGGACACACACGCTATAGGTAC | 0.477 | 0.154 | 0.309 | 0.44 | 0.532 | 0.0552 | 1.12 | 0.49 | 0.287 | 0.489 | 1.07 | 1.39 | 0.248 | -0.0353 | 0.735 | 0.0768 | 0.977 | 1.06 | 1.89 | 1.51
15 | CCTACTGGGCCAAGGTCATTGGTCAGTCAAAGCA | 3.51 | 2.93 | 1.17 | 2.84 | -0.423 | 4.01 | 4.31 | 4.6 | 1.68 | 3.55 | 3.94 | 4.88 | -0.325 | -0.629 | 1.86 | 3.62 | 1.12 | 3.85 | 0.172 | 3.56
